In PubChem BioAssay (NCI):
About 83,000 compounds went through this panel and 20% of them were active in at least one assay; those are over-represented in the sample as a whole.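 Assay: single dose, 48 h. Readout: percent growth (0 = no net growth; negative = cell death). Active: <10.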 Values without a mark were called inactive. Activity calls are given as the source filed them.

Tested on: OVCAR-5 ovarian
Assay: NCI-60 one-dose screen, 48 h (100 = growth as untreated, 0 = no growth, -100 = all killed)
Conditions: 10 µM unless noted
Method: Growth inhibition of the OVCAR-5 human tumor cell line is measured as a screen for anti-cancer activity. Cells are grown in 96 well plates and exposed to the test compound for 48 hours. Compounds are tested at a single concentration, which is 10^-5 M for most compounds. The reported endpoint is percent growth (GI% or GIPRCNT), where numbers from 0 - 100% represent growth inhibition, and numbers from -100% - 0 represent cell death. For example, a value of 40 represents 60% growth inhibition. A value of 0 means no net growth occurred over the course of the experiment. A value of -40 indicates 40% of cells at the beginning of the experiment died by the end of the experiment. A value of -100 means all cells are dead at the end of the experiment.
NCI-60 Human Tumor Cell Lines Screen was performed using the standard one-dose NCI protocol, which is described in more detail at https://dtp.cancer.gov/discovery_development/nci-60/default.htm.
Compounds with GIPRCNT values below 10 were considered active. Activity score was based on GIPRCNT using the following formula: […]
Score is 0 for GIPRCNT values of 100 or above, 50 for GIPRCNT values of 0, and 100 for GIPRCNT values of -100.

Question: How did the growth turn out when `C=CCn1c(SCC(=O)Nc2cccc(C(=O)/C=C/c3ccccc3)c2)nc2ccccc2c1=O` was run?
Answer: The growth was 101%.

Question: For `CC(=O)Nc1cccc(-n2cnc3cc(-c4ccc(O)cc4)ccc32)c1`, which growth is on record?
Answer: Its growth is 66.7%.

Question: Which growth does the source give for `CCc1ccc(NC(=O)N[C@@H](Cc2cccc(C)c2)C(=O)N[C@@H]2C(=O)N3CCC[C@H]3C(=O)N3CCCC[C@H]3C(=O)N[C@@H](CO)C(=O)N3C[C@H](C)C[C@H]3C(=O)O[C@H]2C)c(F)c1` here?
Answer: The growth was 33.5%.

Question: For `COc1ccc(NC2=C(Cl)C(=O)C(C)=C(C)C2=O)cc1`, which growth is on record?
Answer: The growth was 103%.

Question: `C=CCn1c(SCC(=O)Nc2cccc(C(=O)/C=C/c3ccc(OC)c(OC)c3)c2)nc2ccccc2c1=O` was tested. Which growth did it give?
Answer: The growth was 96.1%.

Question: How did the growth turn out when `CN1CCN(c2ccc(C(=O)/C=C/c3ccc(Cl)c(C(F)(F)F)c3)cc2)CC1` was run?
Answer: Its growth is 79.7%.

Question: For `COc1ccc2c(c1)oc1c3[nH]c4ccccc4c3c3c(c21)C(=O)N(O)C3=O`, which growth is on record?
Answer: The growth was 110%.

Question: With `O=C(Nc1ccc(Cl)cc1)Nc1nc2ccc([N+](=O)[O-])cc2s1` as the compound, how does the growth read?
Answer: The growth was 18.4%.

Question: Which growth does the source give for `C[C@@H]1C[C@H]2C(=O)OCC(NC(=O)[C@H](Cc3cc(F)cc(F)c3)NC(=O)Nc3ccc(Cl)cc3F)C(=O)N3CCC[C@H]3C(=O)N3CCCC[C@H]3C(=O)N[C@@H](C)C(=O)N2C1` (stereo not given in full) here?
Answer: Its growth is 31.9%.

Question: `CC(=O)NC(C)(C)C(=O)N1CCC[C@H]1C(=O)NC(C)(C)C(=O)N[C@@H](C)C(=O)NC(C)(C)C(=O)NC(C)(C)C(=O)N[C@@H](CCC(N)=O)C(=O)NC(C)(C)C(=O)N[C@H](C(=O)NC(C)(C)C(=O)NCC(=O)N[C@@H](CC(C)C)C(=O)NC(C)(C)C(=O)N1CCC[C@H]1C(=O)N[C@H](C(=O)NC(C)(C)C(=O)NC(C)(C)C(=O)N[C@@H](CCC(N)=O)C(=O)N[C@@H](CCC(N)=O)C(=O)N[C@H](CO)Cc1ccccc1)C(C)C)C(C)C` was tested. Which growth did it give?
Answer: Its growth is 45.2% [4.25 µM].

Question: `COc1cc2c3c(n(CCCN4CCC[C@H]4C(N)=O)c(=O)c2cc1OC)-c1cc2c(cc1C3=O)OCO2` was tested. Which growth did it give?
Answer: Its growth is 26.6%.

Question: `CC(=O)Nc1ccc(NC(=O)Nc2cccc(-c3nc(-c4ccc(NC(=O)c5cccnc5)cc4Cl)no3)c2)cc1C(F)(F)F` was tested. Which growth did it give?
Answer: The growth was -49.4% (active).

Question: With `COc1ccc(N2CCN(C(=O)CSc3ccc(-c4nc5cc(C)c(C)cc5[nH]4)cn3)CC2)cc1` as the compound, how does the growth read?
Answer: The growth was 93.5%.

Question: `CS(=O)(=O)c1nccc(-c2c(-c3ccc(F)c(OCCc4ccc(F)cc4)c3)nc3sccn23)n1` was tested. Which growth did it give?
Answer: Its growth is 93.2%.

Question: `COc1ccc(-c2oc3cc(O)cc(O)c3c(=O)c2OC)cc1O` was tested. Which growth did it give?
Answer: The growth was 59.8%.

Question: For `O=C(NCCCCCCNC(=O)c1c2c(nc3ccccc13)-c1cccnc1SC2)c1c2c(nc3ccccc13)-c1cccnc1SC2`, which growth is on record?
Answer: Its growth is 57.9%.

Question: Which growth does the source give for `O=C(CSc1ccc(-c2nc3ccccc3[nH]2)cn1)N1CCN(c2ccccc2F)CC1` here?
Answer: The growth was 107%.

Question: `COc1cc2c3c(n(CCCNC4CCCC4)c(=O)c2cc1OC)-c1cc2c(cc1C3=O)OCO2` was tested. Which growth did it give?
Answer: The growth was -81.3% (active).

Question: How did the growth turn out when `N#Cc1c(-c2ccccc2)cc(-c2c[nH]c3ccccc23)nc1-c1c[nH]c2ccccc12` was run?
Answer: Its growth is 103%.

Question: How did the growth turn out when `COc1cc(CNC(=O)Cc2ccccc2[N+](=O)[O-])ccc1OCC(=O)NO` was run?
Answer: Its growth is 104%.

Question: For `CS(=O)(=O)c1nccc(-c2c(-c3ccc(F)c(OCc4ccc(F)cc4)c3)nc3sccn23)n1`, which growth is on record?
Answer: Its growth is 97%.

Question: How did the growth turn out when `Cn1cc2c(c1)-c1c(sc3nc(-c4ccc(NC(=O)Nc5cc(C(C)(C)C)on5)cc4)cn13)CC2` was run?
Answer: Its growth is 74.8%.

Question: For `CCOC(=O)c1c(NCC(=O)Nc2ccc(Br)cc2)sc2c1CCCC2`, which growth is on record?
Answer: The growth was 27.2%.

Question: How did the growth turn out when `CC(=O)Nc1ccc(C)c(Nc2cc(-c3ccc(-n4cccn4)cc3)[nH]n2)c1` was run?
Answer: The growth was 93.3%.

Question: `Cc1nn(-c2ccccc2)cc1/C=N/Nc1nc(Nc2ccccc2)nc(Nc2ccc(S(N)(=O)=O)cc2)n1` was tested. Which growth did it give?
Answer: The growth was -13.2% (active).

Question: For `CCCC(=O)NC(c1cccnc1)c1cc(Cl)c2cccnc2c1O` (stereo not given), which growth is on record?
Answer: Its growth is 55.6%.

Question: `C#CCOc1ccccc1C(Nc1ccccc1)c1nnnn1C1CCCCC1` (stereo not given) was tested. Which growth did it give?
Answer: Its growth is 91.9%.

Question: `O=c1oc2ccc(-c3ccc(F)cc3F)cc2c(=O)n1-c1cccc(C(F)(F)F)c1` was tested. Which growth did it give?
Answer: The growth was 10.4%.

Question: `Oc1ccc(-c2nnc(SCc3ccc(O)c4ncccc34)n2-c2ccccc2)cc1` was tested. Which growth did it give?
Answer: The growth was 34.6%.

Question: Which growth does the source give for `Cc1cn(-c2cc(NC(=O)c3cncc(C#Cc4cnc5ccc(O[C@@H]6CCOC6)nn45)c3)cc(C(F)(F)F)c2)cn1` here?
Answer: The growth was 0.672% (active).

Question: `CC[C@]12C=CCN3CC[C@]4(C(=C(C(=O)OC)C1)Nc1cc5c(cc14)[C@@H]1[C@H](O5)[C@@H](O)[C@@]4(CC)CC(C(=O)OC)=C5Nc6cc(OC)ccc6[C@@]56CCN1[C@@H]46)[C@@H]32` was tested. Which growth did it give?
Answer: Its growth is 25.4%.

Question: `O=C1c2c(c3c4cccnc4[nH]c3c3ccc4ccccc4c23)C(=O)N1CCN1CCCCC1` was tested. Which growth did it give?
Answer: Its growth is 88.6%.

Question: Which growth does the source give for `Cc1cc(=O)n2nc(-c3c[nH]c4ccccc34)sc2n1` here?
Answer: The growth was 101%.

Question: For `CN1CCN(c2ccc(NC(=O)Nc3ccc4c(ccn4-c4cccc(C(N)=O)n4)c3)cc2C(F)(F)F)CC1`, which growth is on record?
Answer: Its growth is 85.3%.

Question: Which growth does the source give for `C#C[C@]1(O)CC[C@H]2[C@@H]3CC=C4c5sc(C6CCOCC6)nc5CC[C@]4(C)[C@H]3CC[C@@]21C` here?
Answer: Its growth is 88.6%.

Question: For `O=C(Nc1cc(F)cc2cccnc12)c1cnc(N2CCOCC2)cn1`, which growth is on record?
Answer: Its growth is 65.6%.

Question: For `COc1ccc(N)cc1C(=O)Nc1cccc(-c2cc(=O)c3c(OC)c(OC)c(OC)cc3o2)c1`, which growth is on record?
Answer: The growth was 94.8%.

Question: Which growth does the source give for `O=C(/C=C/Nc1ccc(S(=O)(=O)O)cc1)c1ccc(F)cc1` here?
Answer: Its growth is 103%.

Question: `C#C[C@]1(O)CC[C@H]2[C@@H]3CC=C4c5sc(-c6ccc(OC)cc6)nc5CC[C@]4(C)[C@H]3CC[C@@]21C` was tested. Which growth did it give?
Answer: Its growth is 71.2%.

Question: Which growth does the source give for `NC(=O)c1c(NC(=O)c2cccc(OC(F)(F)F)c2)sc2c1CCC(=O)C2` here?
Answer: Its growth is 62.5%.
